Source: PubChem BioAssay AID651956 (Broad Institute, 2012)
Entries with a potency or affinity are not part of this list. Records with an inconclusive call do not appear. A number with no mark means an inactive call.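 How the source made its calls: active means in every test run, a fitted half-maximal concentration for signal decrease at or below twice the highest tested concentration; inconclusive means runs disagree, flat 30 to 70% decrease, or poor fit; inactive means the rest.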

Assay: activation of miR-122 Renilla sensor silencing – cell-based, Huh7 psiCHECK-miR122, Renilla luciferase, cherry-picked, dose response (AID 651956);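 further: 0% = median neutral control wells and -100% = median positive control wells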
Conditions: Huh7 psiCHECK-miR122 Renilla luciferase reporter, 48 h; series mostly up to 35 µM; activity change, negative = signal decrease: at the top concentration

Compound	activity change, negative = signal decrease
CCCNC(=O)N1C[C@@H]2[C@H](c3ccccc31)[C@@H](CO)N2Cc1cc(F)ccc1F	-0.833%
Cc1nnsc1Sc1cccc(C(F)(F)F)c1	39.2%
COCCN(C[C@@H]1[C@@H](c2ccccc2)[C@H](CO)N1C(=O)C1CCC1)C(C)=O	161%
Cc1cc(CN(C)C(=O)c2cc(COc3ccc4ncccc4c3)on2)on1	-27.4%
CC(C)NC(=O)Nc1ccc2c(c1)C(=O)N(C)[C@@H]1CC[C@@H](CC(=O)NCC(F)(F)F)O[C@@H]1CO2	117%
C[C@@H]1CN([C@@H](C)CO)S(=O)(=O)c2ccc(/C=C/c3ccccc3)cc2O[C@@H]1CN(C)C(=O)NC1CCCCC1	-109%
COc1cccc(S(=O)(=O)N(C)C[C@@H]2Oc3cc(C4=CCCCC4)ccc3S(=O)(=O)N([C@H](C)CO)C[C@@H]2C)c1	258%
CNC(=O)C[C@H]1CC[C@H]2[C@H](COc3ccc(NC(=O)c4cccc(OC)c4)cc3C(=O)N2C)O1	16.2%
CN1C(=O)c2cc(NC(=O)C3CCOCC3)ccc2OC[C@H]2O[C@H](CC(=O)NCc3ccc4c(c3)OCO4)CC[C@@H]21	-23.7%
CO[C@@H]1CN(C)C(=O)c2cc(NC(=O)NC(C)C)ccc2OC[C@H](C)N(Cc2cncnc2)C[C@H]1C	40.5%
CSc1cccc(NS(=O)(=O)c2ccccc2)c1	535%
COc1cccc(C(=O)Nc2ccc3c(c2)C(=O)N(C)[C@H]2CC[C@H](CC(=O)NCc4ccc(F)cc4)O[C@@H]2CO3)c1	60.8%
CC(C)N(C[C@@H]1N[C@@H](CO)[C@@H]1c1ccccc1)S(=O)(=O)c1ccccc1	88.1%
